Legend:
[1] = system: Botulinum neurotoxin type F light chain protease (Clostridium botulinum); assay: Clostridium botulinum type F light chain protease inhibitors, microsphere substrate cleavage, validation (AID 588459); conditions: multiplex microsphere protease substrate cleavage assay, flow cytometry; at 10 µM; stronger effect = higher value
[2] = target: Botulinum neurotoxin type A (Clostridium botulinum) (UniProt P0DPI0); assay: BoNT/A light chain protease inhibitors, biochemical, multiplex microsphere flow cytometry, validation set (AID 588460); conditions: at 10 µM, stronger effect = higher value
Chain of Botulinum neurotoxin type A (Clostridium botulinum) (P0DPI0 whole entry, looked up): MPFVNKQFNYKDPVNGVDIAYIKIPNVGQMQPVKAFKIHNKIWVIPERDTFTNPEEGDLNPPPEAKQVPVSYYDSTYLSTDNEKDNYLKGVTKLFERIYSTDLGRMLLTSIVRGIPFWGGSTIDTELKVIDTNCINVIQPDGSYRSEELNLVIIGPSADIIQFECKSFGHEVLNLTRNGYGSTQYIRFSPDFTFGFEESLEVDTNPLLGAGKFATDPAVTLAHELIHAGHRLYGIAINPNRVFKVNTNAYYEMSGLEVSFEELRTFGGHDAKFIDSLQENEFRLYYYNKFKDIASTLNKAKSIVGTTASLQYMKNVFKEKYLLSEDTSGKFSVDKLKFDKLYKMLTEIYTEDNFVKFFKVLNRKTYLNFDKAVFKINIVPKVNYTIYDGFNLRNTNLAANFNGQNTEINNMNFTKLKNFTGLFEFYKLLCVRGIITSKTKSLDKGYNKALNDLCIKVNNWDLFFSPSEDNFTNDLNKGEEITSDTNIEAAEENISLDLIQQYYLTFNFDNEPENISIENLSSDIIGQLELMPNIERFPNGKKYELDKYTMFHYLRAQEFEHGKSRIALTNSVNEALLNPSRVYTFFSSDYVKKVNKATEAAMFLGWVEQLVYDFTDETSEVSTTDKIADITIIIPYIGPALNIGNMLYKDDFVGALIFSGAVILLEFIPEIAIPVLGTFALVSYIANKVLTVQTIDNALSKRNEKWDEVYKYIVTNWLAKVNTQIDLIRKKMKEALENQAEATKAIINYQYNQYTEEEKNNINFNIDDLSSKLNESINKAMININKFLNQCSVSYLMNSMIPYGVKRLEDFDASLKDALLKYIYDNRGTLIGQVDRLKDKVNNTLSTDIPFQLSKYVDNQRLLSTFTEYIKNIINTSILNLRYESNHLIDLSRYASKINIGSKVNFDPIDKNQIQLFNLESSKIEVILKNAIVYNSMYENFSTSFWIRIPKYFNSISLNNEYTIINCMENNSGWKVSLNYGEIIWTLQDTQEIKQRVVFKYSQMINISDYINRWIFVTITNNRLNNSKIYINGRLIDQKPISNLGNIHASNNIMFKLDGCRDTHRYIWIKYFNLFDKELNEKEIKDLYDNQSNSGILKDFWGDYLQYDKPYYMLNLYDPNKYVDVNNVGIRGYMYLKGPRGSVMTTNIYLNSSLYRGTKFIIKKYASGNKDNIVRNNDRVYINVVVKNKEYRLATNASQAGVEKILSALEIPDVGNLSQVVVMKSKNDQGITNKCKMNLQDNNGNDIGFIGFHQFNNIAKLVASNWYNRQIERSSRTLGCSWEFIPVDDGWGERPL

[3] = target: Lethal factor (Bacillus anthracis) (UniProt P15917); assay: Bacillus anthracis lethal factor inhibition, microsphere flow cytometry protease assay, validation at 10 µM (AID 588461); conditions: multiplex microsphere protease cleavage assay, stronger effect = higher value
Chain of Lethal factor (Bacillus anthracis) (P15917 whole entry, looked up): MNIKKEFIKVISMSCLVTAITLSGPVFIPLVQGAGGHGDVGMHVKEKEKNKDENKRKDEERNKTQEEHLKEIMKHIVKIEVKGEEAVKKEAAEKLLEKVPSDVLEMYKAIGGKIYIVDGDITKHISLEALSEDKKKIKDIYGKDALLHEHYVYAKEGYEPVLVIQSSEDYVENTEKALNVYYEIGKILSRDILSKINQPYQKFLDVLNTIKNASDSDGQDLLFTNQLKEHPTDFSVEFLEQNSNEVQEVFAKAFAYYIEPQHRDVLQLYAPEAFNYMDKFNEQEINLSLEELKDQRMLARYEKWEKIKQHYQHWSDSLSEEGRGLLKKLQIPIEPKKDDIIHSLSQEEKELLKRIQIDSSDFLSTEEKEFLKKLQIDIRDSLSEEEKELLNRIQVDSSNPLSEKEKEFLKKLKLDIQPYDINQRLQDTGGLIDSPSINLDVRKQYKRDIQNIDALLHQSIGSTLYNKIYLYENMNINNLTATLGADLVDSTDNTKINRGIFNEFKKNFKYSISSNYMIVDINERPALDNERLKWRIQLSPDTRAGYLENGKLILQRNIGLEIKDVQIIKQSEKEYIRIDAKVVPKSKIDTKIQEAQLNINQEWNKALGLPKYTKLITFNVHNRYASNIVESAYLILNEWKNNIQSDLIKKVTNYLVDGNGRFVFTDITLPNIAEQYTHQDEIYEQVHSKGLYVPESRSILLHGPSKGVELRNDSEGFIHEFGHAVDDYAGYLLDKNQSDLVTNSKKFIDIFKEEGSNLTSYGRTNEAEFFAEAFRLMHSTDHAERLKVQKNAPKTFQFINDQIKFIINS

Measured: inhibition

CN1CCC(=C2c3ccccc3CC(=O)c3sccc32)CC1
inactive: [1] 8% | [2] 0.8% | [3] -4%

NC(N)=NC(N)=Nc1ccc2ccccc2c1
inactive: [1] 3.6% | [2] 1% | [3] 1.8%

CCOc1ccc(CC2CCC(=O)NC2=O)cc1 (stereo not drawn)
inactive: [1] -3% | [2] -0.5% | [3] -1.5%

Cc1ccc(CN2CCN(CCCc3ccccc3)CC2CCO)cc1 (stereo not drawn)
inactive: [1] 0.2% | [2] -0.2% | [3] -3.4%

N/C(Cc1ccc(Cl)cc1Cl)=N\OC(=O)c1ccc(Br)o1
inactive: [1] -0.8% | [2] -2.5% | [3] -7.4%

CCOC(=O)N1CCN(Cc2nc(Cc3cccc(F)c3)no2)CC1
inactive: [1] 1.3% | [2] 0% | [3] 3.3%

CNCCCC1c2ccccc2C=Cc2ccccc21
inactive: [1] -5.9% | [2] -1.6% | [3] -1%

Cn1c(=O)c2c(ncn2CC(O)CO)n(C)c1=O (stereo not drawn)
inactive: [1] 2.3% | [2] 1% | [3] 2%

CC1(C)c2ccccc2N2CC(=O)N(CC(N)=O)C21C (stereo not drawn)
inactive: [1] 1.5% | [2] -1.4% | [3] -5%

CC(NCCC(c1ccccc1)c1ccccc1)c1ccccc1 (stereo not drawn)
inactive: [1] -5.9% | [2] -1.1% | [3] 3.4%

COc1ccc(OCC(=O)N2c3ccc(C)cc3C3CN(C)CCC32)cc1 (stereo not drawn)
inactive: [1] -4.9% | [2] -0.7% | [3] -2.6%

CC(O)Cn1cnc2c1c(=O)n(C)c(=O)n2C (stereo not drawn)
inactive: [1] -1.4% | [2] -0.5% | [3] -3.2%

C#C[C@]1(O)CC[C@H]2[C@@H]3CCc4cc(OC5CCCC5)ccc4[C@H]3CC[C@@]21C
inactive: [1] -0.9% | [2] 0.8% | [3] 0.5%

COc1cccc2c(=O)c(C/C=C(/C)Cl)c(C)[nH]c12
inactive: [1] 1.2% | [2] -1.6% | [3] 3.4%

COc1ccccc1C1C(C#N)=C(N)Oc2c1oc(CO)cc2=O (stereo not drawn)
inactive: [1] 1.9% | [2] -1% | [3] -5.1%

CCc1cc(=O)oc2cc(C)c(CN3CCCC(C)C3)c(O)c12 (stereo not drawn)
inactive: [1] 3.9% | [2] -0.1% | [3] -3.1%
